# Measured values: PubChem BioAssay (NCATS)
# Values without a mark were called inactive. Inconclusive results are not listed. Calls of active or inactive are those of the source. Unless noted, the call rests on the fitted dose curve; in most records, active means well fitted curve in the direction sought with a large enough effect; inconclusive means small, poorly fitted or top-dose-only effect, or another doubt; inactive means no such curve, though single readings can be large; an effect the other way counts as inactive or inconclusive.
# Columns and labels:
# [1] = AP1 Signaling Pathway (AID 357; active means well fitted curve in either direction with a large enough effect, not every such curve was filed as active); conditions: ME-180 AP-1-bla reporter, EGF-induced, beta-lactamase ratio, 5 h; series mostly up to 38 µM
# Outline: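 ME-180 cells with beta-lactamase reporter under AP-1 response element, stimulated with EC50 EGF; compounds tested in titration series, 5 h at 37 °C. CCF4 substrate added 2.5 h at room temperature; 460/530 nm emission ratio gave %activity and AC50.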
# [2] = target: Cytochrome P450 1A2 (Homo sapiens) (UniProt P05177); experiment: p450-cyp1a2 (AID 410; calls by dose curve; further: potency means the concentration at half of the fitted maximal effect); conditions: recombinant CYP1A2, luciferin-ME demethylation, luminescence; series mostly up to 57 µM
# Outline: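 Luminescent readout of luciferin formed from Luciferin-ME by human CYP1A2; data normalized against complete inhibition by 57 uM furafylline. Enzyme 20nM, substrate 100uM at Km, 100mM KPO4 buffer, 60 min reaction at room temperature.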
# [3] = Stat Signaling Pathway (AID 446; active means well fitted curve in either direction with a large enough effect, not every such curve was filed as active;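 further: ME-180 cervical cancer cells given 40 pM IL-6 alongside compound; SIE-controlled beta-lactamase reporter measured as 460/530 nm FRET emission ratio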); conditions: ME-180 SIE beta-lactamase reporter, IL-6 stimulated, 5 h; series mostly up to 38 µM
# Outline: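 Reporter line: ME-180 cervical carcinoma, SIE-beta-lactamase. Treatment: compound with 40 pM IL-6, 5 hrs, 37 C, in low-serum OPTI-MEM with 10 mM HEPES pH 7.3. Detection: 460/530 nm fluorescence.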
# [4] = target: Glucocorticoid receptor (Homo sapiens) (UniProt P04150); experiment: GR-GFP Redistribution (AID 450;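 active means compounds whose dose series gives a full or clear partial fitted curve of increased nuclear translocation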; further: potency means the concentration at half of the fitted maximal effect); conditions: U2OS GR-GFP nuclear translocation, laser cytometry, 2 h
# [5] = target: Glucocorticoid receptor (Homo sapiens) (UniProt P04150); experiment: GR-EFC Redistribution (AID 451; calls by dose curve; further: potency means the concentration at half of the fitted maximal effect); conditions: CHO-K1 GR-EFC translocation, beta-gal luminescence, 2 h
# Outline: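 CHO-K1 cells stably expressing nuclear-localized β-gal enzyme acceptor and GR fused C-terminally to the enzyme donor fragment; ligand-driven nuclear translocation restores β-gal by complementation. Compounds titrated up to 46 uM final, 2 h at 37 °C; luminescence read.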
# [6] = target: 3',5'-cyclic-AMP phosphodiesterase 4B (Homo sapiens) (UniProt Q07343); experiment: qHTS Assay for Inhibitors of PDE-IV (AID 607; active means well fitted activation curve with a large enough effect in the main read-out, with a control signal flat, not every such curve was filed as active); conditions: HEK293 ACTOne CNG channel cells, membrane potential fluorescence; series mostly up to 22.9 µM
# Outline: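 Cell-based read-out of cAMP via a modified cyclic nucleotide-gated channel and membrane potential dye (535/590 nm) in HEK293 cells expressing PDE4 endogenously. Compounds tested up to 22.9 uM final; 100 uM RO 20-1724 reference.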
# [7] = target: Cytochrome P450 2C19 (Homo sapiens) (UniProt P33261); experiment: qHTS Assay for Inhibitors and Substrates of Cytochrome P450 2C19 (AID 899); conditions: recombinant CYP2C19, luciferin-H EGE luminescence; series mostly up to 57.1 µM; further: nearly all actives have a fitted effect of over 60% in size
# Outline: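 In 50mM KPO4, the reaction held 5nM enzyme and KM-level (10uM) Luciferin-H EGE; it ran 60 min at 37C after NADPH regeneration and a 10 min compound preincubation. Luminescence values were scaled to 57uM ketoconazole as complete inhibition.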
# [8] = target: D(1A) dopamine receptor (Homo sapiens) (UniProt P21728); experiment: HTS Assay for Allosteric Agonists of the Human D1 Dopamine Receptor: Primary Screen for Potentiators (AID 488982); conditions: HEK293 T-REx D1 inducible cells, calcium flux, kinetic fluorescence; series mostly up to 8.37 µM; further: potency means the concentration at half of the fitted maximal effect
# Outline: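 Tetracycline-induced HEK293 T-REx cells force-coupled to calcium signalling were incubated overnight at 30 C and dye-loaded at room temperature. Calcium flux over 180 s after compound addition flagged agonists; a further 180 s read after EC20 dopamine flagged potentiators.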
# [9] = target: DNA dC->dU-editing enzyme APOBEC-3G (Homo sapiens) (UniProt Q9HC16); experiment: qHTS for inhibitors of Vif-A3G interactions: Validation (AID 588379); conditions: Vif-A3G protein interaction assay; series mostly up to 46.1 µM; further: potency means the concentration at half of the fitted maximal effect
# Outline: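 HeLa cells stably expressing Vif and A3G-eYFP, 700 cells/well, incubated overnight at 37 deg C, then exposed to compound overnight at 37 deg C. Inhibition of Vif-mediated degradation read as increased yellow fluorescence (Ex 488/Em 500-530) by laser-scanning cytometry.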
# [10] = target: Glutaminase kidney isoform, mitochondrial (Homo sapiens) (UniProt O94925); experiment: qHTS for Inhibitors of Glutaminase (GLS): LOPAC Validation (AID 624146); conditions: glutaminase enzyme activity inhibition; series mostly up to 46.1 µM;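 further: glutamate product detected by oxidase and peroxidase coupled Amplex red fluorescence gain; nearly all actives have a fitted effect of over 60% in size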
# Outline: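 Read-out is an Amplex red fluorescence increase coupled through glutamate oxidase and HRP, measured before and after 30 min room-temperature incubation. hKGA is in 45 mM KH2PO4 (pH 8.2) with 0.02% Tween-20; glutamine added as 1mM solution.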
# [11] = qHTS of Trypanosoma Brucei Inhibitors: LOPAC Validation (AID 624147); conditions: purified enzyme assay, luminescence, 45 min; series mostly up to 57.5 µM
# Outline: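 Glycolytic pyruvate kinase of T. brucei was incubated with substrate, test compound and 130 uM ADP for 45 minutes at room temperature. Luminescent Kinase-Glo Plus signal was measured after 10 minutes.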
# [12] = qHTS Assay for Identification of Small Molecule Antagonists for Thrombopoietin (TPO) Signaling Pathway (AID 918); conditions: TPO-dependent cell signaling reporter, antagonist mode; further: potency means the concentration at half of the fitted maximal effect; nearly all actives have a fitted effect of over 60% in size
# Outline: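 Ba/F3 (murine, hTPO-R, GPIIb-luc reporter); overnight IL-3 withdrawal; cpd + TPO 26 pM final (EC50); 24 h 37 C/5% CO2; Steadylite luminescence after 10 min RT.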
# [13] = High Content Imaging Cell-Based qHTS for Inhibitors of the mTORC1 Signaling Pathway in MEF Cells (AID 2667); conditions: series mostly up to 38.3 µM; further: potency means the concentration at half of the fitted maximal effect
# Outline: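 MEF (Tsc2-/-, p53-/-, WT Tsc2 re-expressed); cpd 24 h, 37 °C; PFA fix; Alexa-488 anti-p-rpS6 Ser235/236, PI, Hoechst; IN Cell imaging; Hoechst/Alexa-488 intensity ratio; % active cells, thresholds set from rapamycin and DMSO wells.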
# [14] = qHTS for compounds that reverse cellular toxicity of Amyloid beta (A-beta) peptide in yeast: LOPAC Validation Assay (AID 720559); conditions: yeast expressing A-beta; series mostly up to 46.1 µM
# Outline: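 Activity is expressed relative to DMSO and an equimolar ferric chloride/clioquinol mix. Compounds were pinned into medium with A-beta-expressing yeast, grown 48 hr at 30 C, then read by absorbance at 600 nm.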
# [15] = qHTS Assay for Identification of Small Molecule Antagonists for NFkB Signaling Pathway (AID 895; active means well fitted inhibition curve with a large enough effect in the signal ratio, with a control signal flat, not every such curve was filed as active; the % refers to the signal ratio; further: potency means the concentration at half of the fitted maximal effect); conditions: NFkB beta-lactamase reporter cells, FRET ratio 460/530; series mostly up to 38.3 µM
# Outline: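 NFkB-bla ME-180 cervical carcinoma cells with beta-lactamase reporter under NFkB response element; compounds added, then TNF alpha at 10 pM final (EC50), 5 h at 37 C. LiveBLAzer substrate 2 h, room temperature; emission 460/530 nm at 405 nm excitation.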
# [16] = target: ATPase family AAA domain-containing protein 5 (Homo sapiens) (UniProt Q96QE3); experiment: Validation screen for small molecules that inhibit ELG1-dependent DNA repair in human embryonic kidney (HEK293T) cells expressing luciferase-tagged ELG1 (AID 493107); conditions: HEK293T ELG1-luciferase level, luminescence, 5-fluorouridine co-treatment, 16 h; series mostly up to 46.1 µM; further: potency means the concentration at half of the fitted maximal effect; nearly all actives have a fitted effect of over 70% in size
# Outline: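 Luminescence from ONE-Glo, developed 30 min at room temperature, served as read-out of ELG1-luciferase levels. Beforehand, reporter HEK293T cells received 5-fluorouridine plus test compound for 16 hr at 37 °C.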
# [17] = qHTS for Inhibitors of ATXN expression: Validation (AID 588378); conditions: cell-based ATXN2 expression reporter assay, luminescence; series mostly up to 57.1 µM; further: potency means the concentration at half of the fitted maximal effect; nearly all actives have a fitted effect of over 75% in size
# Outline: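 Validation of ATXN2 expression inhibitors uses a cell-based luciferase fusion reporter in HEK293 cells, with 24 h compound exposure and paired viability (fluorescence) and reporter (luminescence) end-point reads.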
# [18] = target: Tyrosyl-DNA phosphodiesterase 1 (Homo sapiens) (UniProt Q9NUW8); experiment: Confirmation Assay for Inhibitors of Tyrosyl-DNA Phosphodiesterase (TDP1) (AID 489007); conditions: recombinant human TDP1 enzymatic activity, dose-response; further: potency means the concentration at half of the fitted maximal effect; nearly all actives have a fitted effect of over 40% in size
# Outline: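 Tdp1 1 nM + cpd, 15 min RT; add biotin/phosphotyrosine-FITC oligo 15 nM, 5 min RT; add AS donor/acceptor beads 10 ug/ml, 10 min RT; read AlphaScreen. No-enzyme wells = max signal.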
# [19] = HTS Assay for Allosteric Antagonists of the Human D2 Dopamine Receptor: Hit Validation in HTRF (AID 624455); conditions: Cells stably expressing D1 dopamine receptor, inhibition mode; series mostly up to 46.1 µM;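 further: stable D1 dopamine receptor cell line scored for blocking the D1 response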
# Outline: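 First, antagonism was screened by calcium flux in a force-coupled, inducible Hek293 Trex D2 line challenged with EC80 dopamine. Hits then went into an HTRF assay in cells stably expressing D1, testing inhibition of the D1 response.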
# Chain of Glucocorticoid receptor (Homo sapiens) (P04150 whole entry, looked up, the tested form may be a part): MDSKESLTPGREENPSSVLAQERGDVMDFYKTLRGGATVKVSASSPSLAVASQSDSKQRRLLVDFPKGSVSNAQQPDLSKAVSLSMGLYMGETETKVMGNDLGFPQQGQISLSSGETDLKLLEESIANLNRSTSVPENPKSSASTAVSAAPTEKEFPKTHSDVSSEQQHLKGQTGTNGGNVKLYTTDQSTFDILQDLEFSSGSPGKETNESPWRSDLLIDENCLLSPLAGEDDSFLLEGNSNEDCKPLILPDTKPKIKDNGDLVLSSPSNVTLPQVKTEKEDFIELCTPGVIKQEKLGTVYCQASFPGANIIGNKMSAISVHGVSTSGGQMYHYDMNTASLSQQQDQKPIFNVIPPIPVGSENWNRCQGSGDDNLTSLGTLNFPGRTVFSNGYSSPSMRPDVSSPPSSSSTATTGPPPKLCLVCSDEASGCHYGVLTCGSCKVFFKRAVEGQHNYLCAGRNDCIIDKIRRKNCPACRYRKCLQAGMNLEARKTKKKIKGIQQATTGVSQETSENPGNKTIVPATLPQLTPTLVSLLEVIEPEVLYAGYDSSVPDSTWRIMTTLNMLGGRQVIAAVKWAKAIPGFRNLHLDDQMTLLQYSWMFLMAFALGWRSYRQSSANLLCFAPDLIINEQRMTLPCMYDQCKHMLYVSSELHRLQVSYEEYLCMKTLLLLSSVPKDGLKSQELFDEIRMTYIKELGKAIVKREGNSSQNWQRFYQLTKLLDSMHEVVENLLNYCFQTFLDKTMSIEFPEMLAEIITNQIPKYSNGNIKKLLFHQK
# Chain of D(1A) dopamine receptor (Homo sapiens) (P21728 whole entry, looked up): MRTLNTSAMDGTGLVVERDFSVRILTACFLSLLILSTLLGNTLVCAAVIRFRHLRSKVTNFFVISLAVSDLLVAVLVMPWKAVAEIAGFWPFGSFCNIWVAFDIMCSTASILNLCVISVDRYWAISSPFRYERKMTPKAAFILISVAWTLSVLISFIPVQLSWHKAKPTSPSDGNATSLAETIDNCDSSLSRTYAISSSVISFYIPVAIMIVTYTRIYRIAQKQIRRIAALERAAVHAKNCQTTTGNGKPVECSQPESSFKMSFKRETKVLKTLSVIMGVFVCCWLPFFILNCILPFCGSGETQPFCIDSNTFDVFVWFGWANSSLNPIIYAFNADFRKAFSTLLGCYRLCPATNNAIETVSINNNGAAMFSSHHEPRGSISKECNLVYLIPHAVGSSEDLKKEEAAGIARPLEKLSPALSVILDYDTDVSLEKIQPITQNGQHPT
# Chain of ATPase family AAA domain-containing protein 5 (Homo sapiens) (Q96QE3 whole entry, looked up, the tested form may be a part): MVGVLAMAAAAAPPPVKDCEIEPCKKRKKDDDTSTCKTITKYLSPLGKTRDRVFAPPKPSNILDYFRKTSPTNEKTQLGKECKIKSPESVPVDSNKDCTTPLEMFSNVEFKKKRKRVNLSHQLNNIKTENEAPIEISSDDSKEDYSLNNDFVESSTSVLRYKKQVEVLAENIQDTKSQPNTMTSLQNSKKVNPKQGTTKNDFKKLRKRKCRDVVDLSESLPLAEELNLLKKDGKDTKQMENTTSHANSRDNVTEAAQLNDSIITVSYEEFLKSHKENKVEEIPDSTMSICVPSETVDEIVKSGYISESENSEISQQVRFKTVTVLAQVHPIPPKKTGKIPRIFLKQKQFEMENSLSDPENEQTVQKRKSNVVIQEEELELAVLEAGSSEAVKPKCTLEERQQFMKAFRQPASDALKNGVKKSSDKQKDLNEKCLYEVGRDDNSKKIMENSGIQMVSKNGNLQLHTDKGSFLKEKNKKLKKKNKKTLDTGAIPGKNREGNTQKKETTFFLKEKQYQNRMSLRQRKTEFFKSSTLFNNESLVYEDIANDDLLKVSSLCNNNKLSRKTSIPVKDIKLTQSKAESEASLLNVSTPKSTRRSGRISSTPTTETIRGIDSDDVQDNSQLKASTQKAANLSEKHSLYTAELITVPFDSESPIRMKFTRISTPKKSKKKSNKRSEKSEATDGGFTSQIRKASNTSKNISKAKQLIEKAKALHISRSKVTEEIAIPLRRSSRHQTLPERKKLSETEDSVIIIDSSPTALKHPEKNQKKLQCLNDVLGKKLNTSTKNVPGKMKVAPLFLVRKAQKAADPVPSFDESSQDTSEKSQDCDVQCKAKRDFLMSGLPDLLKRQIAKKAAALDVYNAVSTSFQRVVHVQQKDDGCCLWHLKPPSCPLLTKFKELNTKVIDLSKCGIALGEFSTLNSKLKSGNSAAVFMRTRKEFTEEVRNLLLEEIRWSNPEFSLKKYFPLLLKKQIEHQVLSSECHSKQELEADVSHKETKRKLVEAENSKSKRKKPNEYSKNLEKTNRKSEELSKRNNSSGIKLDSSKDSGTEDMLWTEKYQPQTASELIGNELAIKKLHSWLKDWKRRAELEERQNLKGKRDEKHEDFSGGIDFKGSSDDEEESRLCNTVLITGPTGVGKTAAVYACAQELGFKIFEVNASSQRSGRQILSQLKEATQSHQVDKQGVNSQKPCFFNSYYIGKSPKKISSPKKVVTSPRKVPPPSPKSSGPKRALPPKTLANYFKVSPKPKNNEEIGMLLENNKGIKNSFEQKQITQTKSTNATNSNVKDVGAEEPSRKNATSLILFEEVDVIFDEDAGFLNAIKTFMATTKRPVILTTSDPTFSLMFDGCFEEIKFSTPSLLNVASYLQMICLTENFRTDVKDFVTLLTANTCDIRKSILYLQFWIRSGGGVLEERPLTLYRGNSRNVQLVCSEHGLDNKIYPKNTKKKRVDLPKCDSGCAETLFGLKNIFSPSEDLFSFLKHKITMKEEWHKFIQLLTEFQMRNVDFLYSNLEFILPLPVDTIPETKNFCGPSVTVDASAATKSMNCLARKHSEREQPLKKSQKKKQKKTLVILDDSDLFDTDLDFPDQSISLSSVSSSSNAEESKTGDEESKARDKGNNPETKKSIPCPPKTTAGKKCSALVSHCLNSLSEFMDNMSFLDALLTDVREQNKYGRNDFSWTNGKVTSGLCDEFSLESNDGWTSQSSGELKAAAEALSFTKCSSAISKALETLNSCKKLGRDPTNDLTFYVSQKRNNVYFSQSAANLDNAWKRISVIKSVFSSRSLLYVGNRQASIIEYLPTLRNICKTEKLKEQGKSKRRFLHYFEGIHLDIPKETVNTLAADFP
# Chain of Tyrosyl-DNA phosphodiesterase 1 (Homo sapiens) (Q9NUW8 whole entry, looked up): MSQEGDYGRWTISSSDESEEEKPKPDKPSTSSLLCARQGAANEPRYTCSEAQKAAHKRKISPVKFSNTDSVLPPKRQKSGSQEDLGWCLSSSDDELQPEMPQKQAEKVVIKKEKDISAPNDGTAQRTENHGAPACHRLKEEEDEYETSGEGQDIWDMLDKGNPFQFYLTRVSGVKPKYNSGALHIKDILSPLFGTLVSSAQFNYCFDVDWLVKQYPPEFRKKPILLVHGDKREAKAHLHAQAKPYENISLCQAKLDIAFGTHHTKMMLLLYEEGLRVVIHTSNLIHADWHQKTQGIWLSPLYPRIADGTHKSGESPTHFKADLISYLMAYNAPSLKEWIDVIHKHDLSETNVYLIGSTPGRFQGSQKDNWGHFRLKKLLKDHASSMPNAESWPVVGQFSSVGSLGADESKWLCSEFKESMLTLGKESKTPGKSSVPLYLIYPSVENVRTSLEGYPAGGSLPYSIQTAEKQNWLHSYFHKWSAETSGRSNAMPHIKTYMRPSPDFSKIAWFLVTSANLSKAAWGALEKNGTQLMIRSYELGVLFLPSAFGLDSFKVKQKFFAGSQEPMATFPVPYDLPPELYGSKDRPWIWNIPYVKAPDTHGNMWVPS
# Chain of DNA dC->dU-editing enzyme APOBEC-3G (Homo sapiens) (Q9HC16 whole entry, looked up): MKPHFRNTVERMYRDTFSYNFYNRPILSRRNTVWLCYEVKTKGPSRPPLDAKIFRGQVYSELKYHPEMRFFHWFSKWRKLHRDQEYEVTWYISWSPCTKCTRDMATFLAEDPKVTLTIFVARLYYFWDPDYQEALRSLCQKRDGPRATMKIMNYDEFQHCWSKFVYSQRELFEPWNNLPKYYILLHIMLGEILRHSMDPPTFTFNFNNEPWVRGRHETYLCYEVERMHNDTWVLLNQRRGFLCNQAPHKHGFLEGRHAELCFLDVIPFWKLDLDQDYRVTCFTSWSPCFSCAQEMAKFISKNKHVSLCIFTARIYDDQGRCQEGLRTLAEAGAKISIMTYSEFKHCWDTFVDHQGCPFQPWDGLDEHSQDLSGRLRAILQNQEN
# Chain of 3',5'-cyclic-AMP phosphodiesterase 4B (Homo sapiens) (Q07343 whole entry, looked up): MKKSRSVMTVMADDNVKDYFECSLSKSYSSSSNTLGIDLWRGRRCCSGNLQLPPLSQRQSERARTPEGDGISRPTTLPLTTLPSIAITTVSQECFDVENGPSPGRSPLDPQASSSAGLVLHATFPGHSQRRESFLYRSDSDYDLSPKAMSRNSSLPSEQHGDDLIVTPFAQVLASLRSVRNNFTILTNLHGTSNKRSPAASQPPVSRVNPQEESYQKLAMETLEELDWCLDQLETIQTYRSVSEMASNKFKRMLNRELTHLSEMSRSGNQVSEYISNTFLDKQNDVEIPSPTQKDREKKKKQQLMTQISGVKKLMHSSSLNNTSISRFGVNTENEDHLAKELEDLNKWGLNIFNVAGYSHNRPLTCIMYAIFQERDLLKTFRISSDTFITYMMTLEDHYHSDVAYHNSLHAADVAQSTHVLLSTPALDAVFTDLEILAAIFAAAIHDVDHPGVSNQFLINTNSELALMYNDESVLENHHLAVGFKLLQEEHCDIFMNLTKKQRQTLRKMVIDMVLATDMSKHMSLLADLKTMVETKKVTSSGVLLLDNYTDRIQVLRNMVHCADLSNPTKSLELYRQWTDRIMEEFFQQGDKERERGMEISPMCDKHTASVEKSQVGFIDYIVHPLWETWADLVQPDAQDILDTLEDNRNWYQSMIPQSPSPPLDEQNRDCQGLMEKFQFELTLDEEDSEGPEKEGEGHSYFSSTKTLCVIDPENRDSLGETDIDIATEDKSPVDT
compound,measurement,setting,value
CC1=C[C@@H]2c3cccc4[nH]cc(c34)C[C@H]2N(C)C1,outcome,[1],inactive
same,Potency,[2],3.16 µM (active)
same,outcome,[3],inactive
same,Potency,[4],> 46 µM
same,Potency,[5],> 46 µM
same,Potency,[6],inactive
same,Potency,[7],inactive
Nc1nc2ccc(Cl)cc2c2nc(-c3ccco3)nn12,Potency,[8],1.3 µM (active)
same,Potency,[9],0.596 µM (active)
COc1cc([C@@H]2c3cc4c(cc3[C@H](O)C3COC(=O)[C@@H]32)OCO4)cc(OC)c1OC (some centres undefined),outcome,[10],inactive
same,outcome,[11],inactive
O=c1oc(Cl)c(Cl)c2ccccc12,Potency,[12],12.6 µM (active)
same,Potency,[13],18.5 µM (active)
same,outcome,[14],inactive
Brc1c(Br)c(Br)c2n[nH]nc2c1Br,Potency,[15],5.01 µM (active)
same,Potency,[16],25.9 µM (active)
same,Potency,[17],28.2 µM (active)
NC1C=CC=C(C(=O)O)C1 (centres undefined),Potency,[18],1.12 µM (active)
Cn1ccnc1,outcome,[19],inactive
